Measured values from PubChem BioAssay (NCI).
About 83,000 compounds went through this panel and 20% of them were active in at least one assay; those are over-represented in the sample as a whole.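 Step 1: grow cells in 96-well plates. Step 2: add test compound at a single concentration. Step 3: incubate 48 h. Step 4: record percent growth.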 Unmarked numbers belong to inactive results. Active and inactive are the calls of the source. The calls were made as follows: active = growth percent below 10; inactive = the rest.

What follows are compounds tested on RXF 393 renal (assay: NCI-60 one-dose screen, 48 h (100 = growth as untreated, 0 = no growth, -100 = all killed)). Details: 10 µM unless noted.
In the case of O=C(CSc1nc2ccc([N+](=O)[O-])cc2[nH]1)Nc1ccc(F)c(Cl)c1, the growth is reported as 29.7%. For Cc1cc(C)c(O)c(CNCCCCCCNCc2cc(C)cc(C)c2O)c1, the growth was -2.77% (active). Compound CS(=O)(=O)c1cccnn1 has a growth of 102%. Work on Cc1ccc(S(=O)(=O)Nc2ccccc2)cc1N yielded a growth of 94.5%. Work on Nc1cc(C(=O)O)[nH]c(=S)n1 yielded a growth of 96.9%. COc1ccc(-c2nc3ccccn3c2/C=C/C(=O)c2cc(OC)c(OC)c(OC)c2)cc1OC was tested, and the growth was 27.8%. O=C(Nc1cccc2cccnc12)c1cc(C(=O)c2ccc(Cl)cc2)n2ccc(-c3ccncc3)cc12 was tested, and the growth was 104%. With Cc1cccc(C[C@H](NC(=O)Nc2ccc(C)cc2F)C(=O)N[C@@H]2C(=O)N3C[C@H](O)C[C@H]3C(=O)N3CCN(C)C[C@H]3C(=O)N[C@@H](C)C(=O)N3C[C@H](C)C[C@H]3C(=O)O[C@H]2C)c1 the growth was 79.1%. With O=C1COCCN1c1ccc(NCc2cn(Cc3cccc4ccccc34)c3ccccc23)cc1 the growth was 43.1%. Work on COc1ncnc2c(-c3ccccc3)cn(COCc3ccccc3)c12 yielded a growth of 70.3%. Compound O=C1CN(Cc2ccc(C(=O)NO)cc2)C(=O)[C@@H](Cc2ccccc2)N1 has a growth of 112%. Work on CC(C)C1=NOC(=O)C1=Cc1cn(-c2ccco2)nc1-c1ccccc1 yielded a growth of 80.6%. c1ccc(-c2nnc(-c3c[nH]c4ncccc34)s2)cc1 was tested, and the growth was 94.5%. Work on COCCCNc1nc(NC(=O)c2cc(Br)cc(C(F)(F)F)c2)cc(-c2cccnc2)n1 yielded a growth of 103%. CCn1cc(-c2cc(-c3ccc(Cl)cc3)nc(N)n2)c(-c2ccc(Br)cc2)n1 was tested, and the growth was 94.8%. For CCOC(CNC(=O)c1cccc([N+](=O)[O-])c1)OCC, the growth was 65.7%. With Cc1cccc([N+](=O)[O-])c1I the growth was 111%. Work on CCOc1cc(NC(=O)c2ccccc2)c(OCC)cc1N yielded a growth of 117%. With CN(C)CCOc1ccc(/C(=C(/CCCl)c2ccccc2)c2ccccc2)cc1 the growth was -41.7% (active). Nc1nc(N)c2c(n1)NC(c1ccc(F)cc1)C1CCc3ccccc3C1=N2 (stereo not drawn) was tested, and the growth was 83.1%. CNC(=O)c1cc(Oc2ccc3nc(NC(=O)c4ccc5ncccc5c4)sc3c2)ccn1 showed a growth of 109%. Compound CC1(C)CC[C@]23CC[C@]4(C)[C@H](CC[C@@H]5[C@@]6(C)C/C(=C/c7ccncc7)C(=O)C(C)(C)[C@@H]6CC[C@]54C)[C@H]2[C@H]1OC3=O has a growth of 43.6% [100 µM]. CC1=CC[C@@H]2C(C)(C)C(=O)CC[C@@]2(C)[C@@H]1COc1ccc2ccc(=O)oc2c1 showed a growth of 68.6%. COc1ccc(/C=C/C=C\C(=O)c2ccc(-n3ccnc3)cc2)cc1 showed a growth of 92.7%. CCc1cccc(Cl)c1 gave a growth of 114%. With Cc1ccc(S(=O)(=O)n2cc(C(=O)C(=O)N3CCCCC3)c3ccccc32)cc1 the growth was 113%. In the case of Cn1cc(-c2noc(-c3cn(C)c4ncc(F)cc34)n2)c2cc(Cl)ccc21, the growth is reported as 78%. O=C(Nc1cccc2ccccc12)c1cc2ccccc2cc1O showed a growth of 22.7%. With C#C[C@]1(O)CC[C@H]2[C@@H]3CC=C4c5nc(Nc6ncccn6)sc5CC[C@]4(C)[C@H]3CC[C@@]21C the growth was -59.1% (active). In the case of CC(=O)OC[C@]12CC[C@@H](C(=O)CBr)[C@@H]1[C@H]1CC[C@@H]3[C@@]4(C)CCCNC(C)(C)[C@@H]4CC[C@@]3(C)[C@]1(C)CC2, the growth is reported as -81.9% [100 µM] (active). With O=S(=O)(c1ccc(N/N=C\c2ccccc2Cl)cc1)c1ccc(N/N=C/c2ccccc2Cl)cc1 the growth was 106%. With Nc1nc(Cl)c2ncn(Cc3cc4c(cc3I)OCO4)c2n1 the growth was 66.3%. Compound Cc1ccc2c(c1)/C(=N\N=C/c1cn(C(C)C)c3ccccc13)C(=O)N2 has a growth of 22.5%. Work on O=C1CC(c2ccccc2)Cc2nc3ccc(Cl)cc3cc21 (stereo not drawn) yielded a growth of 21.8%. With C=C(C)[C@@H]1CC[C@]2(C(N)=O)CC[C@]3(C)[C@H](CC[C@@H]4[C@@]5(C)CC[C@H](O)C(C)(C)[C@@H]5CC[C@]43C)[C@@H]12 the growth was -49.3% [100 µM] (active). COc1ccc(-c2cc(-c3ccc(Cl)cc3)nc(SCCCCCCC(=O)NO)n2)cc1 was tested, and the growth was -0.367% (active). For Cc1cc[n+](CCCCCCCCCC[n+]2ccc(C)cc2)cc1, the growth was 127%. CCCSc1nc(N)nc2nc[nH]c12 was tested, and the growth was 107%.
